Bioassay records deposited in PubChem BioAssay by several laboratories.
EWS-Fli inh – EWS/Fli transcriptional activity inhibition; A673 NR0B1-luciferase reporter, viability-normalised; inhibition, % at 12.6 µM; actives 0.67% (n = 350,000);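 active = mean inhibition of at least 50% after viability correction, with every replicate also passing that limit; inconclusive = mean reaches 50% but only one of two replicates passes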;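 also: firefly luciferase signal divided by Alamar Blue viability fluorescence both relative to DMSO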
PAX8 reporter – lowers PAX8-driven luciferase in RMG-I cells; actives 1.2% (n = 360,000); RMG-I TPO-luciferase reporter, SteadyGlo, 24 h; inhibition, % at 12.6 µM; AID 652154;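 active = mean replicate inhibition at least 60% with every replicate also reaching 60%; inconclusive = only one of the two criteria is met; inactive = mean below 60% and not all replicates reaching 60%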;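 also: luciferase light reporting Pax8 driven TPO promoter activity; plate controls were median of neutral control wells for no effect and mitoxantrone controls for full effect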
Env fusion inh – blocks HIV Env-driven cell-cell fusion; inhibition, % at 12.3 µM; HeLa-JRFL Env/CEM21 cell fusion, luciferase; actives 1.1% (n = 360,000);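 active = mean replicate inhibition score of at least 50 and every replicate individually at or above 50; inconclusive = only one of the two criteria met; inactive = mean below 50 and not all replicates reaching 50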;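 also: 0% = plate neutral controls and 100% = maraviroc near 300 nM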
CFTR F508del cor – CFTR F508del correction in bronchial cells | CFBE cells, YFP halide quenching; stimulated with forskolin plus potentiator P3; % fluorescence drop versus neutral controls | actives 0.36% (n = 350,000) | activity (quench increase), % at 7.58 µM | AID 720511;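 active = mean added fluorescence quench of at least 8% versus neutral control, with both replicates also reaching 8%; inconclusive = only one of the mean or replicate conditions met; inactive = mean below 8% and not both replicates reaching 8%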;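 also: cells transiently co-express mutant CFTR-F508del with the halide-sensitive YFP; corrector assay measuring rescue of mutant channel to the surface after 24 h compound exposure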
GAA850 FXN act – frataxin GAA850 promoter activation; HEK293 lucGAA850 FXN promoter luciferase reporter, 24 h; percent of 10 µM SAHA response; activation, % at 6 µM; actives 0.56% (n = 360,000); AID 540364;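 active = activation above the average of all compounds screened plus 3 SD, cutoff fixed separately per campaign, cut at about 7.5% in these data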;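 also: 0% = DMSO wells and 100% = 10 µM SAHA wells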
Numbers without * were called inactive; ? = inconclusive; . = not tested or not shown; [ ] = remark or other dose. Sampled rows, rich in hits. Any-hit rate of the full collection: about 2.5%.

SMILES	EWS-Fli inh	PAX8 reporter	Env fusion inh	CFTR F508del cor	GAA850 FXN act
COCC#Cc1ccc2c(c1)O[C@@H](CN(C)Cc1ccncc1)[C@@H](C)CN([C@@H](C)CO)S2(=O)=O	-13	.	-11[16.7 µM]	3	.
C[C@@H]1CN([C@@H](C)CO)C(=O)c2cc(/C=C/c3ccccc3)cnc2O[C@@H]1CN(C)C(=O)C1CC1	-10	.	-2[16.7 µM]	2	.
CC(=O)Nc1sc2c(c1C(c1ccc(F)cc1)N1CCOCC1)CCCC2 (centres undefined)	.	33	90*	.	0
O=C(Cc1ccccn1)NCC[C@@H]1CC[C@H](NC(=O)Nc2ccc(C(F)(F)F)cc2)[C@@H](CO)O1	-11	85*	6[16.7 µM]	14*	.
O=C(C[C@H]1C[C@@H]2c3cc(NC(=O)Nc4ccc(F)cc4)ccc3O[C@@H]2[C@@H](CO)O1)NCC1CC1	3	10	95*[16.7 µM]	-1	.
COc1ccc(-c2cnc3c(c2)C(=O)N([C@H](C)CO)C[C@@H](C)[C@@H](CN(C)C(=O)C2CCCCC2)O3)cc1	-9	-14	.	-1	.
Cc1noc(C)c1NC(=O)N(C)C[C@H]1Oc2ccc(NC(=O)Nc3ccc4c(c3)OCO4)cc2C(=O)N([C@@H](C)CO)C[C@H]1C	-4	.	3[16.7 µM]	-2	.
O=C(C[C@@H]1C[C@H]2c3cc(NC(=O)C4CCC4)ccc3O[C@H]2[C@H](CO)O1)NCc1cccnc1	-4	3	10[16.7 µM]	2	.
Cc1ccc(OCc2nnc(SCc3ccc(C#N)cc3)n2-c2ccc(C)cc2)cc1	.	.	65*	.	3
CCC(=O)Nc1ccc2c(c1)C(=O)N(C)C[C@H](OC)[C@H](C)CN(C(=O)C1CC1)[C@@H](C)CO2	-4	7	.	0	.
O=C(C[C@@H]1C[C@@H]2c3cc(NS(=O)(=O)c4ccc(F)cc4)ccc3O[C@@H]2[C@H](CO)O1)NCc1ccccc1	-1	16	-5[16.7 µM]	-1	.
COc1ccc(-c2cc3ccc(OC)cc3cn2)cc1	58*	18	-70	-1	-3
CCOC(=O)C1=C(C)NC(SC)=C(C#N)C1CC(C)C (centres undefined)	54*	23	-40	?	-4
Cc1ccc(OCc2ccccc2C)c([N+](=O)[O-])n1	-17	-56	3	2	5
Cc1ccc(N(C)S(=O)(=O)c2cccc(C(=O)N(C)Cc3cnn(-c4ccccc4)c3)c2)cc1	-38	19	63*	-1	-1
COc1ccc(C2CC(c3cccs3)=NN2C(=O)CCl)cc1OC (centres undefined)	58*	-3	62*	-3	-12
CCCCCc1cc(=O)oc2c(C(CCN3CCCCC3)c3ccc(OC)cc3)c(OC)cc(OC)c12 (centres undefined)	8	66*	16	-1	-1
CCCCCCCCn1c2c(c(=N)c3ccccc31)CCC2	42	80*	56*	4	-9
Cc1nnc2sc(COc3ccccc3)nn2c1=O	16	-13	2	1	0
CN(C)C=Nc1ccc2nc3c(cc2c1)[nH]c1ccccc13	-109	-92	-198	3	9.2*
COCC(=O)N1CC2(CCN(C(C)=O)CC2)c2c([nH]c3cc(OC)ccc23)[C@@H]1CO	-6	.	.	2	.
COc1ccc(-c2cc(=O)oc3c(C)c(O)c(CN(C)C)cc23)cc1	.	-12	73*	.	-2
Cn1nccc1C(=O)N/N=C/c1c(O)ccc2ccccc12	-9	51	66*	11*	-12
COC(=O)C1CCCCN1C(=O)c1cc(COc2cccc3cnccc23)on1 (centres undefined)	22	28	64*	0	-4
CCCC(=O)NC(NC(=S)Nc1ccc(S(N)(=O)=O)cc1)C(Cl)(Cl)Cl (centres undefined)	.	.	.	.	0
SMILES	EWS-Fli inh	PAX8 reporter	Env fusion inh	CFTR F508del cor	GAA850 FXN act
CCCCNC(=O)C(=O)Nc1ccc2c(c1)N(S(=O)(=O)c1cccs1)CCC2	20	20	-5	11*	-2
C[C@@H]1CN([C@H](C)CO)C(=O)c2cc(NC(=O)c3ccccc3)ccc2O[C@@H](C)CCCCO[C@H]1CN(C)Cc1ccc(C(F)(F)F)cc1	17	99*	69*[16.7 µM]	0	.
COc1ccc(C(=O)NNC(=O)c2ccccn2)cc1	62*	104*	62*	-5	-12
Cc1ccc(Nc2ncccc2C(=O)O)cc1C	-22	-84	.	-2	1
Cc1c(C(=O)N/N=C/c2c(O)ccc3ccccc23)nnn1-c1nonc1N	16	33	43	14*	1
C[C@@H]1CCCCO[C@@H](CN(C)Cc2ccc(C(F)(F)F)cc2)[C@@H](C)CN([C@@H](C)CO)C(=O)c2cc(NC(=O)Nc3ccc(C(F)(F)F)cc3)ccc2O1	-11	8	27[16.7 µM]	1	.
C[C@H](CO)N1C[C@H](C)[C@H](CN(C)S(=O)(=O)c2ccc(C#N)cc2)Oc2ncc(/C=C/c3ccccc3)cc2C1=O	10	.	74*[16.7 µM]	3	.
COc1ccc(S(=O)(=O)Nc2ccccc2C(=O)Nc2nc(-c3ccc(F)cc3)cs2)cc1OC	.	.	66*	.	-1
COc1cccc2c1C(=O)c1c(O)c3c(c(O)c1C2=O)CC(O)(C(C)=O)CC3OC1CC(O)C(O)C(C)O1 (centres undefined)	22	8	-185	19*	-5
O=C(C[C@@H]1C[C@@H]2c3cc(NC(=O)C4CCC4)ccc3O[C@@H]2[C@H](CO)O1)NCC(F)(F)F	1	-2	-9[16.7 µM]	-1	.
O=C(C1CC1)N1CCCCN2[C@H](C1)[C@H](c1ccc(C#CC3CCCC3)cc1)[C@@H]2CO	3	33	.	1	.
O=c1[nH]c(CSc2ccccn2)nc2c1cnn2-c1ccccc1	.	-7	-3	.	1
CN(C)C(=O)c1ccc(-c2ccc([C@@H]3[C@H]4CN(C(=O)C5CCCC5)CCCCN4[C@H]3CO)cc2)cc1	10	7	.	-4	.
C[C@H]1CN([C@@H](C)CO)S(=O)(=O)c2ccc(-c3cccc(F)c3)cc2O[C@@H]1CN(C)S(=O)(=O)c1ccc(F)cc1	3	.	27[16.7 µM]	3	.
CN(Cc1c(F)cccc1Cl)C(=O)c1ccc(NC(=O)CC2SC(N3CCCCC3)=NC2=O)cc1 (centres undefined)	5	13	.	11*	3
Cc1ccc(NC(=O)/C=C/c2ccc([N+](=O)[O-])s2)c(C)c1	71*	98*	-38	.	-11
O=C(c1[nH]c(C(F)(F)F)nc1-c1ccccc1)N1CCN(c2ccccc2)CC1	65*	29	-48	6	.
N=c1sccn1CC(=O)Nc1ccc(S(N)(=O)=O)cc1	8	21	-10	11*	-5
Nc1ccc(-c2nc3ccc(N)cc3s2)cc1	49	40	-57	4	0
